Measured values: PubChem BioAssay
The source made the active and inactive calls.

Key:
[1] = binders of probe aFSTL3 on microarray, primary screen, stem cell growth factor project, biochemical, small-molecule microarray, fluorescence 635/667 (AID 1064); conditions: higher = more signal;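 note: measures binding of the biotinylated anti-FSTL3 antibody to printed compounds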
[2] = binders from COS7 lysate, DM2A8 probe, primary screen, torsin A project, cell lysate, small-molecule microarray, fluorescence 635/667 (AID 1065); conditions: higher = more signal, COS7 lysate expressing mutant human TOR1A
[3] = binders of probe aFGF2 on microarray, primary screen, stem cell growth factor project, biochemical, small-molecule microarray, fluorescence 635/667 (AID 1067); conditions: higher = more signal;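 note: measures binding of biotinylated aFGF2 protein to printed compounds on slides; z-score merges feature fluorescence and signal-to-noise across triplicate slides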
[4] = binders of probe aFGF10 on microarray, primary screen, stem cell growth factor project, biochemical, small-molecule microarray, fluorescence 635/667 (AID 1071); conditions: higher = more signal;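 note: score merges 667 nm spot intensity and signal to noise from triplicate slides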
[5] = biological target: Neurogenic locus notch homolog protein 2 (Homo sapiens) (UniProt Q04721); test: Notch2 binders on small-molecule microarrays, primary screen, biochemical, small-molecule microarray, 635 nm fluorescence, stem cell growth factors (AID 1073); conditions: Notch2 binding, higher = more signal
[6] = biological target: Pro-neuregulin-1, membrane-bound isoform (Homo sapiens) (UniProt Q02297); test: NRG1 binders on small-molecule microarrays, primary screen, psychiatric disease protein project, biochemical, small-molecule microarray, fluorescence 635/667 (AID 1075); conditions: NRG1 binding, 635 nm fluorescence, higher = more signal;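 note: score combines 667 nm spot fluorescence with signal to noise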
[7] = tested on: Neuregulin-1 EGF-like domain; test: binders of neuregulin-1 EGF-like domain, primary screen, biochemical, small-molecule microarray, 635 nm fluorescence (AID 1081); conditions: small-molecule microarray binding, higher = more signal;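 note: binding of the protein to compounds printed on small-molecule microarray slides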
[8] = FRG1 promoter luciferase signal modulators, primary screen, FRG1 inhibition for FSHD, cell-based, C2C12 myotubes, firefly/Renilla luciferase, luminescence (AID 1084); conditions: higher = more signal, called active from +8 up or from −8 down
[9] = binders of probe aFST on microarray, primary screen, stem cell growth factor project, biochemical, small-molecule microarray, fluorescence 635/667 (AID 1086); conditions: higher = more signal;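 note: score merges 667 nm fluorescence with signal-to-noise of each printed compound spot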
[10] = binders of probe aHhip on microarray, primary screen, stem cell growth factor project, biochemical, small-molecule microarray, fluorescence 635/667 (AID 1087); conditions: higher = more signal;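 note: score merges spot fluorescence at 667nm with spot signal to noise ratio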
[11] = tested on: PRMT1 (protein arginine N-methyltransferase 1); test: PRMT1 binders on small-molecule microarrays, primary screen, biochemical, small-molecule microarray, 635 nm fluorescence (AID 1088); conditions: small-molecule microarray binding, higher = more signal;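 note: binding of Prmt1 protein to compounds spotted on small-molecule microarray slides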
[12] = yeast growth modulation, basal conditions, primary screen, YJM789 clinical isolate, OD600, 24 h (AID 1089);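 note: growth of clinical yeast isolate S. cerevisiae YJM 789 seeded 1000 cells per well; test concentration not given here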; conditions: S. cerevisiae YJM789 growth, higher = more signal, called active from +8 up or from −8 down
[13] = fission yeast growth modulation, primary screen, strain 972, OD600, 24 h, no modulator (AID 1090);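 note: basal condition with compound alone and no growth modifier present; test concentration not given here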; conditions: S. pombe 972 growth, higher = more signal, called active from +8 up or from −8 down
[14] = S. cerevisiae growth modulation with rapamycin, primary screen, strain BY4716, OD600, 96 h (AID 1091); conditions: higher = more signal, called active from +8 up or from −8 down; note: test concentration not given here
[15] = biological target: Torsin-1A-interacting protein 2 (Homo sapiens) (UniProt Q8NFQ8); test: LULL1 binders on small-molecule microarray, primary screen, cell lysate, human LULL1 lysate, 635/667 nm fluorescence (AID 1092); conditions: hLULL1 lysate binding, 635 nm fluorescence, higher = more signal;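 note: probe is lysate of COS7 cells overexpressing human LULL1; score merges per-feature 667 nm fluorescence with signal-to-noise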
[16] = E. coli growth modulation, two-sided OD650, primary screen, E. coli filamentation project, strain DRC41, 24 h (AID 1093); conditions: OD650, 24 h, higher = more signal, called active from +8 up or from −8 down;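 note: MC1000 strain lacking acrAB efflux and sulA so SOS filamentation is blocked; test concentration not given here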
[17] = small-molecule microarray binders of probe aLefty2, primary screen, biochemical, biotinylated probe, 635/667 nm fluorescence (AID 1094); conditions: higher = more signal;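 note: score merges spot fluorescence near 667 nm with spot signal-to-noise ratio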
[18] = tested on: Noggin (protein binding on small-molecule microarray); test: Noggin binders on small-molecule microarray, primary screen, biochemical, 635/667 nm fluorescence (AID 1095); conditions: 635 nm fluorescence, higher = more signal;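 note: score merges 667 nm feature fluorescence with signal to noise over triplicate slides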
[19] = biological target: Neurogenic locus notch homolog protein 3 (Homo sapiens) (UniProt Q9UM47); test: NOTCH3 binders on small-molecule microarray, primary screen, biochemical, 635/667 nm fluorescence (AID 1096); conditions: NOTCH3 binding, 635 nm fluorescence, higher = more signal
[20] = small-molecule microarray binders of probe aEGFR, primary screen, biochemical, biotinylated probe, 635/667 nm fluorescence (AID 1097); conditions: higher = more signal;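 note: probe is a biotinylated anti-EGFR antibody binding compounds printed on slides; score combines fluorescence near 667 nm and signal to noise of each spot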

Chain of Neurogenic locus notch homolog protein 2 (Homo sapiens) (Q04721 whole entry, looked up, canonical isoform): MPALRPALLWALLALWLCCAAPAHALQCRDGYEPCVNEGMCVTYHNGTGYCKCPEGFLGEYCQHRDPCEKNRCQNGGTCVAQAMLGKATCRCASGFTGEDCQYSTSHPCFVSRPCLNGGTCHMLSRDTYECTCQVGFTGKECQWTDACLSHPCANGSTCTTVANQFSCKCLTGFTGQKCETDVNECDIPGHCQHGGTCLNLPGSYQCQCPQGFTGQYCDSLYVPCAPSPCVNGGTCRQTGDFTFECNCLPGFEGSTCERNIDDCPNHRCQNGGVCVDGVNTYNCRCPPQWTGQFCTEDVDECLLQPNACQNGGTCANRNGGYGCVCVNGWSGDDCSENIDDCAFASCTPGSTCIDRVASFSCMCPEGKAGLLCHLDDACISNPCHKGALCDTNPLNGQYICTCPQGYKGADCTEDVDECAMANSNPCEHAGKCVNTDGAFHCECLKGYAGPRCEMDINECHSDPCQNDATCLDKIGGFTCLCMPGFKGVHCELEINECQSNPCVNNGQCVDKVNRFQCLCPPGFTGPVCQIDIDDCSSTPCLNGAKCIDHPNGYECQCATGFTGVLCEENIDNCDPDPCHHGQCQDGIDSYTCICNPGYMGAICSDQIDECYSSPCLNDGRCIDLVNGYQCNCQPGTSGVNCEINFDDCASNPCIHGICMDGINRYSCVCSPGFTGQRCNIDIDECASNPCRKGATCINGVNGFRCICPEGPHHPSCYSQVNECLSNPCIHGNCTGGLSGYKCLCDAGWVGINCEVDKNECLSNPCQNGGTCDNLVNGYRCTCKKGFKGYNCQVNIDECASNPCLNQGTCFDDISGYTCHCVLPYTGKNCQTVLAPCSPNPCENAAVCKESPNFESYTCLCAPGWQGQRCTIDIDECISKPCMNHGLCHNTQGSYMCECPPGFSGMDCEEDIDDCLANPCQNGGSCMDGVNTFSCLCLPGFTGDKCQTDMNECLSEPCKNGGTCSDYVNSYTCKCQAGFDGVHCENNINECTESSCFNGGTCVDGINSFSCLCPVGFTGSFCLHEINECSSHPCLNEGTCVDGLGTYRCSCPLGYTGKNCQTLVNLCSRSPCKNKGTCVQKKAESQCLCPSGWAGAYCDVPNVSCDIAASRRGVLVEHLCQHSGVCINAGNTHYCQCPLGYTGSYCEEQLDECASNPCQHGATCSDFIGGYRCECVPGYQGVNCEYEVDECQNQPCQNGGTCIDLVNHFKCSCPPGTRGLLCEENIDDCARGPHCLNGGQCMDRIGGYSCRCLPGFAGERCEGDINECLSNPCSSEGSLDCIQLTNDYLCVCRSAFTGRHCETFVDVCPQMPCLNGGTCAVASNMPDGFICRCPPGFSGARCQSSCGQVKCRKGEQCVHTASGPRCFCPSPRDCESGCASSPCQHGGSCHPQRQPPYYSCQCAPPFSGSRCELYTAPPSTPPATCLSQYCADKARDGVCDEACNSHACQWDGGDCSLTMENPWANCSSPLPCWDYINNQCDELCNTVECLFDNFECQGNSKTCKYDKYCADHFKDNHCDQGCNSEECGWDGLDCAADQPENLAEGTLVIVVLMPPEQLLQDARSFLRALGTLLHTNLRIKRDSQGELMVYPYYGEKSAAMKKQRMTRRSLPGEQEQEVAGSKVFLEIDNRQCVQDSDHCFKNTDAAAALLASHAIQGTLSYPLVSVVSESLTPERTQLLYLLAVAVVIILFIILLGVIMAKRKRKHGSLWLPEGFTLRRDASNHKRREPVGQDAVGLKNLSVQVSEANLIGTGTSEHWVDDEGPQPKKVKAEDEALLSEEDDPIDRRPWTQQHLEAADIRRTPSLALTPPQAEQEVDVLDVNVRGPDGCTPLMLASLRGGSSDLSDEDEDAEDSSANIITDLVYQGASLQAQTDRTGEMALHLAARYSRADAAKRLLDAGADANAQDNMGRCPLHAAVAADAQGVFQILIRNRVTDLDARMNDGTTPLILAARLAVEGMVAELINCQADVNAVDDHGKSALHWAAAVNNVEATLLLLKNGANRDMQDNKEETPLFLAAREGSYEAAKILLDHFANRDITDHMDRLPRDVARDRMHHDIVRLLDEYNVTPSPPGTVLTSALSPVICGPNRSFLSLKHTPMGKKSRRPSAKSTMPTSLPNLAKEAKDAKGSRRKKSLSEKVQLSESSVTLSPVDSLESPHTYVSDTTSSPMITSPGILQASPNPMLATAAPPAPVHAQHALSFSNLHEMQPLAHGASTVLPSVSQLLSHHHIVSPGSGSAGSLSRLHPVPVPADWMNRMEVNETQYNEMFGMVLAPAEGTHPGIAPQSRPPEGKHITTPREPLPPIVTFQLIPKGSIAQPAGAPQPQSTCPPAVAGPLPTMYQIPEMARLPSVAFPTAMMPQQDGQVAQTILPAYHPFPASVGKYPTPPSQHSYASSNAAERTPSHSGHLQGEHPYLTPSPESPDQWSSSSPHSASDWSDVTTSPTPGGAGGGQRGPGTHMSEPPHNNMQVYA
Chain of Neurogenic locus notch homolog protein 3 (Homo sapiens) (Q9UM47 whole entry, looked up): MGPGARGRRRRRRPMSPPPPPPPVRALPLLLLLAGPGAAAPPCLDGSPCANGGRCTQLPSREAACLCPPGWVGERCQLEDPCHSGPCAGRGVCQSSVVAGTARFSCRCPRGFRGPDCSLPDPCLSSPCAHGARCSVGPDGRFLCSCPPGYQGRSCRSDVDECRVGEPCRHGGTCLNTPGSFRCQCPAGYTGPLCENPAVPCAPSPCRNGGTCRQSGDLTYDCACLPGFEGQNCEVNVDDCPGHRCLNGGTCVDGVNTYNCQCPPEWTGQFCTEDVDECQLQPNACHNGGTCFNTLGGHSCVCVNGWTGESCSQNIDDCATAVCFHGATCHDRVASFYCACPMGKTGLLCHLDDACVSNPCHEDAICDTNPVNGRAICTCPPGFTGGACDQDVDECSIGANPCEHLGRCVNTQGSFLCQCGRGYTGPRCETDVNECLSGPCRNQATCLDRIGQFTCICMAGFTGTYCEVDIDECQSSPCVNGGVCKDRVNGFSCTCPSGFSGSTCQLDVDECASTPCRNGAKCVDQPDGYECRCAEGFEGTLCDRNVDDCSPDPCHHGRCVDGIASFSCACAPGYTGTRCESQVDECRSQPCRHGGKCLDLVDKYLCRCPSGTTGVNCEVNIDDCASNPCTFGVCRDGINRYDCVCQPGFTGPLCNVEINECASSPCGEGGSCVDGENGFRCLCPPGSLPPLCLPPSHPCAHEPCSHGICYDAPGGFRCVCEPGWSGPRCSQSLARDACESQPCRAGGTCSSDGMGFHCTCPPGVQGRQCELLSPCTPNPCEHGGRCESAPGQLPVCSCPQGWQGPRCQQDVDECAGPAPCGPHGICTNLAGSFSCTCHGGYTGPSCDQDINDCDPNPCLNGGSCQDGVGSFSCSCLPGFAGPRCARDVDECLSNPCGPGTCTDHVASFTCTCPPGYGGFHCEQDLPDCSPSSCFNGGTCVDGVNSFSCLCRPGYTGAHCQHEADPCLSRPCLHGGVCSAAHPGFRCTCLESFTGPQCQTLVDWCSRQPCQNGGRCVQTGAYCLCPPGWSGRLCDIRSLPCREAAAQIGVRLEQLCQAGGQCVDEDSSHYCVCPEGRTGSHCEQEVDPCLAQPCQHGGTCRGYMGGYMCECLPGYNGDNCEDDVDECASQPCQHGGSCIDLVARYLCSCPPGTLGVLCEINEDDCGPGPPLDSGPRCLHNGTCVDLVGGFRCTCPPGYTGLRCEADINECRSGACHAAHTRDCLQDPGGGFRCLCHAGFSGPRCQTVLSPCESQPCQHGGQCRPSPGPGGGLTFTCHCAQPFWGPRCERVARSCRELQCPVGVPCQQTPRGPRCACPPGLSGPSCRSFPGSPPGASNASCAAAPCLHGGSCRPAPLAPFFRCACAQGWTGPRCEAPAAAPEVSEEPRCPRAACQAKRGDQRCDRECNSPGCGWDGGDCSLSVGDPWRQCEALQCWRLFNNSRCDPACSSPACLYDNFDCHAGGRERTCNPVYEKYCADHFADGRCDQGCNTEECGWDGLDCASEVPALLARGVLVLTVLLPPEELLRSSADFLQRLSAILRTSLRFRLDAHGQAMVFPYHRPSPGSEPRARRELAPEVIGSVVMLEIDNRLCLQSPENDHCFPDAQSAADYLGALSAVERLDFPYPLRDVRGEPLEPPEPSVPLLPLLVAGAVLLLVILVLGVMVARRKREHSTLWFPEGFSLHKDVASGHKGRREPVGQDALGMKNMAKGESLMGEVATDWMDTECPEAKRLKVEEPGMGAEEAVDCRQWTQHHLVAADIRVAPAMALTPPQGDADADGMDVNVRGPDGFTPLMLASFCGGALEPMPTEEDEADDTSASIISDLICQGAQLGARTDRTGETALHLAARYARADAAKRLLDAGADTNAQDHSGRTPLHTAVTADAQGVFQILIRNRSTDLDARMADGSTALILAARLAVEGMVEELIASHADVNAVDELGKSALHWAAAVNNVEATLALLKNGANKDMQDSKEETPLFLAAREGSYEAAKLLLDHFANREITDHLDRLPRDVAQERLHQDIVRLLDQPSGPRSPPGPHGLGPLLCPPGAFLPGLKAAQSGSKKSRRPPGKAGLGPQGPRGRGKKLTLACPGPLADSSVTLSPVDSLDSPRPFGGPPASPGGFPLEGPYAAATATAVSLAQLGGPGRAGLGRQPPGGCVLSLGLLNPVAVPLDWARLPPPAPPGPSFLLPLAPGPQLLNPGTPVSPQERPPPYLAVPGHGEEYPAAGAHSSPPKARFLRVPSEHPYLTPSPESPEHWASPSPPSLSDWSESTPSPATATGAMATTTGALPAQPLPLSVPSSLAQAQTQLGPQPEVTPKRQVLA

SMILES | composite z-score [1] | composite z-score [2] | composite z-score [3] | composite z-score [4] | composite z-score [5] | composite z-score [6] | composite z-score [7] | z-score [8] | composite z-score [9] | composite z-score [10] | composite z-score [11] | z-score [12] | z-score [13] | z-score [14] | composite z-score [15] | z-score [16] | composite z-score [17] | composite z-score [18] | composite z-score [19] | composite z-score [20]
C=CCC(OC(C)=O)[C@@H]1[C@@H](N(Cc2cc3ccccc3o2)C(=O)Cc2ccc(F)cc2)c2cc(OCCCO)ccc2N1C(=O)c1ccc2ccccc2n1 (stereo not given in full) | -0.0583 | 0.337 | -0.0695 | 0.0991 | -0.0518 | -0.137 | -0.275 | -0.591 (inactive) | 0.0407 | 0.0881 | -0.22 | -0.271 (inactive) | -0.448 (inactive) | -0.258 (inactive) | -0.136 | -0.494 (inactive) | 0.055 | -0.145 | -0.814 | -0.0573
C[n+]1ccc(CCCO)cc1 | 1.03 | 1.06 | -0.044 | 0.0582 | -1.21 | -0.161 | 1.45 | 1.12 (inactive) | -0.311 | 0.837 | 0.618 | 0.654 (inactive) | -0.96 (inactive) | 0.316 (inactive) | 0.427 | -2.1 (inactive) | 0.181 | 0.436 | -0.13 | 0.0455
CC(=O)NCCCC[C@@H]1NC(=O)[C@@H]2C[C@H](C(=O)O)[C@H](c3ccc(O)cc3)N2C1=O | 0.736 | -1.54 | -0.174 | -1.07 | -1.09 | 0.78 | 1.42 | 0.785 (inactive) | -0.765 | -0.372 | -0.728 | 0.611 (inactive) | 1.36 (inactive) | 0.442 (inactive) | 2.17 | 0.129 (inactive) | 0.0208 | -1.42 | -1.27 | -0.322
C=CCNC(=O)[C@H]1[C@@H]2C(=O)O[C@@H](c3ccccc3)[C@@H](c3ccccc3)N2[C@@H](c2ccccc2OCCO)[C@]12C(=O)N(C(=O)OCCOC)c1ccc(C#CC3=CCCCC3)cc12 | 1.13 | 0.698 | 0.032 | 0.44 | 1.5 | 0.791 | 1.33 | -1.89 (inactive) | 0.877 | -0.0022 | 1.55 | 1.85 (inactive) | -1.02 (inactive) | 4.29 (inactive) | 2.38 | 1.23 (inactive) | 0.304 | 0.843 | 1.05 | 0.34
COc1ccc(NN2C(C(O)c3ccco3)C=CC3C(=O)N(C4CCCCC4)C(=O)C32)cc1 (stereo not given) | -0.0934 | 1.14 | -0.051 | 1.12 | 1.36 | 0.95 | 1.15 | 0.592 (inactive) | 1.51 | 0.0216 | 1.56 | 0.0039 (inactive) | -0.134 (inactive) | 0.705 (inactive) | 3.06 | -0.465 (inactive) | 0.0405 | 0.89 | 1.03 | 0.191
